# Measured values as given in publication PMC4336329 (PLoS ONE, 2015).
# Among all 310,000 compounds or so, about 14,000 (4.5%) showed an effect of 50% or more. The effect is printed as a negative number. This excerpt belongs to a sample that is enriched for strong results.
# Target: human ether-à-go-go-related gene (hERG) potassium channel (human, UniProt Q12809)
# Assay: primary screen, population patch clamp on CHO cells stably expressing hERG; higher = less effect of the substance
# 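Note: peak tail current of the secondary pulse compared with the same well before compound.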
# Chain of human ether-à-go-go-related gene (hERG) potassium channel (Q12809 whole entry, looked up): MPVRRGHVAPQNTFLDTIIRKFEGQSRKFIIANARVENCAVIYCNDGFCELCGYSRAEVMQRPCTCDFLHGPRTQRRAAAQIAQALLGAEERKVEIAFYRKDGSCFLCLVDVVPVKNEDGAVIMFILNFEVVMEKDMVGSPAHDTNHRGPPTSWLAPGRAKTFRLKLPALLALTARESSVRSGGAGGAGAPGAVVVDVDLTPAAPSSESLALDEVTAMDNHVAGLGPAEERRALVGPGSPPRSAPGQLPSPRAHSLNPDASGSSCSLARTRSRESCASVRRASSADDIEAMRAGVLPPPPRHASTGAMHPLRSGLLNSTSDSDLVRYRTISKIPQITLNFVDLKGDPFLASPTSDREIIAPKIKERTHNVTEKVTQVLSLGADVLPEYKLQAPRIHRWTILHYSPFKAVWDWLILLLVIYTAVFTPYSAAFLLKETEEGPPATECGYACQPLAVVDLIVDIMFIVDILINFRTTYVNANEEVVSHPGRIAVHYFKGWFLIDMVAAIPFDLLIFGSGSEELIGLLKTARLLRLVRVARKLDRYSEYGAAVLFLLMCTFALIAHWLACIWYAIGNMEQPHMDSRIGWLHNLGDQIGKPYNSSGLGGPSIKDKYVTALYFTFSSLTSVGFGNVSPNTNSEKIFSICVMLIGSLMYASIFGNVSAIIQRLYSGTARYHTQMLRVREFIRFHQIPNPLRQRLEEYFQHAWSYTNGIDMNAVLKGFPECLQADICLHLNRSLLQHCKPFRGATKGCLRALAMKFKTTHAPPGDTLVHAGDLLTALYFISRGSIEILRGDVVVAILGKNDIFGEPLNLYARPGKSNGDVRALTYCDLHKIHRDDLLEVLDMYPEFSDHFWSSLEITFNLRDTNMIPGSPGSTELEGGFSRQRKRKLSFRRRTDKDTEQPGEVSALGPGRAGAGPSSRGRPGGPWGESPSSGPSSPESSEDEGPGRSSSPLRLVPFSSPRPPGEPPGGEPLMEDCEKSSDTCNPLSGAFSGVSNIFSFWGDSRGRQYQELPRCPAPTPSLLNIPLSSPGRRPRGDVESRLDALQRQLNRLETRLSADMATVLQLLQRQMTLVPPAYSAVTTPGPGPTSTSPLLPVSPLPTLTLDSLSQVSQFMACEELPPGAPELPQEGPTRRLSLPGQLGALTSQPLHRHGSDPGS
row,Structure (SMILES),"hERG current change (%, negative = inhibition) at 10uM"
1,Cn1c(=O)[nH]c(=O)c2c1nc(N1CCCC1)n2CCCSc1nnnn1-c1ccccc1,-13.5%
2,Cc1cc(C)n(-c2nc(SCC(=O)N3CCCC3)c3c4c(sc3n2)CCCC4)n1,-9.29%
3,Cc1ccccc1NC(=O)N1CCN(c2ncccn2)CC1,4.15%
4,O=C(Nc1ccc2c(c1)OCCO2)c1cnn(-c2ccccc2)n1,-6.02%
5,Cc1[nH]c2ccccc2c1C(=O)C(=O)N1CC=C(c2ccccc2)CC1,-11.3%
6,COc1ccc(/C=C/C(=O)NC(=S)Nc2ccc(N3CCN(C(C)=O)CC3)cc2)cc1,12.2%
7,Oc1ccc(C=NCCc2ccccc2)cc1,10.2%
8,COc1ccc(S(=O)(=O)NCC(c2ccc(C)cc2)N2CCN(C)CC2)cc1 (stereo not shown),-51.9%
9,COc1ccc(OCC(=O)Nc2ccccc2C(=O)N2CCCC2)cc1,-7.38%
10,CS(=O)(=O)N(CC(=O)N1CCN(c2ccc(F)cc2)CC1)c1cccc(Cl)c1,-49.9%
11,C[C@@H]1NC(=O)c2cc([N+](=O)[O-])cc(I)c2NCCCC[C@@H](C(N)=O)NC(=O)[C@H](CCC(=O)O)NC1=O,-9.34%
12,CC(C)C[C@@H](CSc1ccccc1)N1CCN(C)CCC1=O,-16%
13,CCNCCC(CCC(C)C)c1ccc2c(c1)OCO2 (stereo not shown),-72%
14,C=CCN1C(=O)C(C)(C)Nc2ccccc21,6.7%
15,CCCOc1ccc(Cn2c(C)nc([N+](=O)[O-])c2SCC(O)COC)cc1[N+](=O)[O-] (stereo not shown),-66%
16,CCOc1ccc(C2=CSC3=NCCN23)cc1,-4.08%
17,Cc1nnc(NC(=O)CSc2ccc([N+](=O)[O-])cn2)s1,17.9%
18,COc1cc(C(=O)N/N=C/c2ccc(OC(=O)c3ccccc3Cl)c(OC)c2)ccc1O,13.4%
19,CC(C)CNC(=O)c1cccc(NC(=O)COc2cccc([N+](=O)[O-])c2)c1,-24.7%
20,Cc1ccc(-n2nc(C)c3c(C)c(CCC(=O)Nc4ccc(CN5CCCC5)cc4)c(C)nc32)cc1,-60.2%
21,O=C(c1cc(F)c(F)cc1Cl)N1CCN(c2ncccn2)CC1,16.4%
22,Cc1cccc(C)c1NC(=O)CSc1nnc(CCCCCNC(=O)OC(C)(C)C)o1,-17.8%

row,Structure (SMILES),"hERG current change (%, negative = inhibition) at 10uM"
1,Cc1ccc(-c2nn(-c3ccccc3)cc2C(=O)NCCCN2CCCC2=O)cc1,-17.1%
2,O=C(O)/C=C\C(=O)N1CCc2ccccc21,27.9%
3,COc1cccc(-n2c(CN3CCN(c4ccccn4)CC3)nc3ccc([N+](=O)[O-])cc3c2=O)c1,-40%
4,CC(=O)Nc1c(O)n(C)c2ccccc12,13.6%
5,CCOc1ccc(NC(=O)NCCN2CCN(c3ccccc3F)CC2)cc1,-62.3%
6,COc1ccccc1C1C(C#N)=C(N)Oc2c1c(-c1ccccc1)nn2-c1ccccc1 (stereo not shown),0.699%
7,CC(=O)c1ccc(NC(=S)N(C)C2CCN(C)CC2)cc1,-4.16%
8,COc1cccc(SCc2noc(C(=O)NCC3CC3)c2C(=O)NCC2CC2)c1,-43.5%
9,Cc1ccc2nc(SCC(=O)Nc3cccc([N+](=O)[O-])c3)[nH]c2c1,-11.7%
10,CC(=O)N(C)C1=C(O)c2ccccc2C(=O)C1=O,22.3%
11,CCOc1ccc(CC(=O)Nc2ccc(S(=O)(=O)N3CCCC3)cc2)cc1,10.4%
12,O=c1/c(=C/c2ccco2)sc2nc(-c3ccccc3Br)nn12,12.7%
13,CC(C)CN(C(=O)c1ccc(N2CCCC2=O)cc1)c1c(N)n(Cc2ccccc2)c(=O)[nH]c1=O,19.6%
14,CCc1sc(C(C2C(=O)CC(C)(C)CC2=O)C2C(=O)CC(C)(C)CC2=O)cc1[N+](=O)[O-],-5.07%
15,COc1ccc(-c2ccc(CNCc3ccccn3)o2)cc1Cl.Cl,-7.77%
16,O=[N+]([O-])c1cccnc1Sc1ccc(Cl)cc1,-11%
17,NS(=O)(=O)c1ccc(CCNC(=O)C2CCCN(S(=O)(=O)c3cccnc3)C2)cc1 (stereo not shown),-4.22%
18,Cc1cc(F)ccc1N1CCC(N2CCN(C)C(CCO)C2)CC1 (stereo not shown),22.1%
19,CCN1C(=O)/C(=C/c2ccc(OC)c(OC)c2)N=C1SCC(=O)NCc1ccco1,-15.1%
20,O=C(O)c1ccc(OCC(O)Cn2c3ccccc3c3ccccc32)cc1 (stereo not shown),-18.5%
21,CCc1c(C)nc2ncnn2c1N1CCC(C(=O)Nc2ccc(C)cc2)CC1,-55.9%
22,Cc1noc(C)c1CSCC(=O)N1CCN(c2ccc([N+](=O)[O-])cc2)CC1,-76.8%

row,Structure (SMILES),"hERG current change (%, negative = inhibition) at 10uM"
1,Cc1cc(C)nc(N2Cc3ccccc3C2=N)n1,-56%
2,Cc1[nH]c2ccccc2c1/C=N/NC(=O)c1ccc(N)cc1,11.2%
3,CCN(CC(=O)N1CCCCC1)S(=O)(=O)c1ccccc1,-7.12%
4,c1ccc(CCNCCOc2ccccc2)cc1,-0.101%
5,COc1ccc(S(=O)(=O)NCc2cc(=O)n(C)c(=O)n2C)cc1C,22.6%
6,Cc1ccc(S(C)(=O)=NS(=O)(=O)c2cccc3nsnc23)cc1 (stereo not shown),7.47%
7,CN(C)c1ccc(/C=C2\CC3C4CC=C5CC(O)CCC5(C)C4CCC3(C)C2=O)cc1 (stereo not shown),3.55%
8,O=C(CN1CCN(Cc2ccccc2)CC1)Nc1nc2ccccc2s1,-68.2%
9,COc1ccc(NC(=O)CN(C)C(=O)c2ccc(N3CCCC3)c([N+](=O)[O-])c2)cc1,-54%
10,CC1CCN(c2nc3c(c(=O)n(C)c(=O)n3C)n2Cc2ccccc2)CC1,-50%
11,CCCN1CCC(Oc2cccc(C(=O)NCCc3ccccc3)c2)CC1,-66%
12,CCOC(=O)c1sc2ncn(C(CC)C(=O)OC)c(=O)c2c1C (stereo not shown),9.35%
13,CSc1ccc(CN2CCN(CCC(C)C)C(CCO)C2)cc1 (stereo not shown),-63.3%
14,CC#CCCCC(=O)Nc1ccc(C(=O)O)cc1,1.36%
15,O=C(Cn1ncc2c([nH]c3ccccc32)c1=O)NCC1CCN(Cc2ccccc2F)CC1,-44.2%
16,Cc1[nH]n(-c2ccccc2)c(=O)c1C=NCc1ccco1,-10.7%
17,O=c1cc(CSc2nnc(COc3cccc4ccccc34)o2)c2ccccc2[nH]1,22.2%
18,CCOc1ccc(Nc2nc(N)c([N+](=O)[O-])c(N3CCN(C)CC3)n2)cc1,-48.3%
19,O=C1C(Cl)=C(N2CCOCC2)C(=O)N1c1ccccc1F,20.3%
20,NCc1cccc(CNc2ccc([N+](=O)[O-])cc2C(N)=O)c1,-19.9%
21,COc1cccc(CN(C)C(=O)c2ccc(N3CCCC3)c([N+](=O)[O-])c2)c1,-45.3%
22,CN(C)c1ccc(C(CNS(=O)(=O)c2ccc([N+](=O)[O-])cc2)N2CCCC2)cc1 (stereo not shown),-47.2%

row,Structure (SMILES),"hERG current change (%, negative = inhibition) at 10uM"
1,c1ccc(OCCCn2nnc(-c3ccc(N4CCOCC4)cc3)n2)cc1,15.4%
2,CCOC(=O)C1CCN(c2ncnc3c2cnn3-c2ccc(OC)cc2)CC1,-16.2%
3,CSc1ncccc1C(=O)OCC(=O)Nc1ccc2c(c1)CCC2,9.67%
4,N#C/C(=C(/O)CN1C(=O)c2ccccc2C1=O)c1nc2ccccc2[nH]1,11.6%
5,O=C(COC(=O)c1ccc(Cl)c(S(=O)(=O)N2CCOCC2)c1)NCc1ccco1,-17%
6,Cc1cccc(OCCC(=O)Nc2cc(S(=O)(=O)N3CCCCC3)ccc2N2CCOCC2)c1,6.71%
7,CC1CCCC(C)N1NC(=O)c1cccc(S(=O)(=O)N2CCc3ccccc32)c1 (stereo not shown),-2.22%
8,CC1CCCC(C)N1C(=O)COC(=O)C12CC3CC(CC(Cl)(C3)C1)C2 (stereo not shown),-18.2%
9,CN(CCC#N)C(=O)COC(=O)c1ccc(Cl)c(S(=O)(=O)N(C)c2ccccc2)c1,-58.2%
10,O=C(Nc1ccccn1)c1cccc(S(=O)(=O)N2CCCC2)c1,9.44%
11,CCOC(=O)C1(CC2CC2)CCN(Cc2cn(C)c3ccccc23)CC1,-31%
12,COc1ccc(-c2cnc3n2CCCCC3)cc1,-33.1%
13,Cc1cccc(-c2nc(=S)c3c(n2Cc2ccco2)CCCC3)c1,7.14%
14,CC(=O)c1c(C)[nH]c(C(=O)OCC(=O)N2CC(C)OC(C)C2)c1C (stereo not shown),20.7%
15,CCOC(=O)C1CCCN(Cc2cc(=O)oc3cc(C)ccc23)C1 (stereo not shown),-13.6%
16,COc1cccc2sc(N(CCCN(C)C)C(=O)COc3ccc(Cl)cc3)nc12.Cl,-80.2%
17,Cc1nc2cc(-c3cccc(F)c3)nn2c(C)c1CCC(=O)NC(C)CCc1ccco1 (stereo not shown),-70.6%
18,N#Cc1ccccc1CSc1nc2ccsc2c(=O)n1Cc1ccccn1,-10.9%
19,O=[N+]([O-])c1cccnc1N1CCC(c2cc(-c3cccc(C(F)(F)F)c3)n[nH]2)CC1,-13.7%
20,CNCCc1ccccn1.Cl,7.88%
21,O=C(c1cccs1)N1CCCC(c2nc3c(nnn3Cc3c(Cl)cccc3Cl)c(=O)[nH]2)C1 (stereo not shown),-46.9%
22,CN1CCN(c2ccc(S(=O)(=O)N3CCCCC3)cc2NC(=O)COc2ccc(F)cc2)CC1,-75.2%
